Mtb FBA inh – Mtb FBA enzyme inhibitors, primary screen, biochemical, fluorescence, strain H37Rv. purified M. tuberculosis FBA, fluorescence read-out. inhibition, % at 1 µM. 360,000 tested, 2.3% active
Target sequence (P9WQA3 whole entry, looked up): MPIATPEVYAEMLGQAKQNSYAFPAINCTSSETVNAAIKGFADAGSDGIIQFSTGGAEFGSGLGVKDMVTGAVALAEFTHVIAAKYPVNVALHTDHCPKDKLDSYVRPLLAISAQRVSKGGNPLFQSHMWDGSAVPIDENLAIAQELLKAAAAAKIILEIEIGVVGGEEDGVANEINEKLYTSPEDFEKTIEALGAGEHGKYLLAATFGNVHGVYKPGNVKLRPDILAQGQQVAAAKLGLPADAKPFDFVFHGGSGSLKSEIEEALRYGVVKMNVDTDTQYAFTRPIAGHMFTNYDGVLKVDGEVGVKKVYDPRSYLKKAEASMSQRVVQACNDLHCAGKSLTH
BioA inh – M. tuberculosis BioA enzyme inhibitors, primary screen, biochemical, plate reader, single point, HTS | inhibition, % at 9.99 µM | purified M. tuberculosis BioA enzyme | 360,000 tested, 0.096% active; in the data active = inhibition above about 40%
FadD28 binding – inhibitors of FadD28 bisubstrate probe binding, primary screen, biochemical, fluorescence polarization, single point. Mycobacterium tuberculosis FadD28 fatty-acid-AMP ligase. inhibition, % at 12.5 µM. 360,000 tested, 0.22% active. AID 588549, 2011; in the data active = inhibition above about 8.5%, passing the limit was not always enough
GDH-TPI counter-1 – GDH-TPI coupling enzyme inhibitors, primary screen, artefact control for M. tuberculosis FBA inhibitor project, biochemical, absorbance, full deck; inhibition, % at 4.8 µM; GDH-TPI coupled enzyme counterscreen, NADH absorbance; 360,000 tested, 1.2% active; in the data active = inhibition above about 30%
SARS 3CLpro inh – SARS-CoV 3CLpro protease inhibitors, primary screen, biochemical, quenched FRET | recombinant SARS-CoV 3CLpro, quenched FRET peptide cleavage | 290,000 tested, 0.14% active | Replicase polyprotein 1ab (Severe acute respiratory syndrome coronavirus), P0C6X7 | inhibition, % at 6 µM; in the data active = inhibition above about 12%
Mtb FBA confirm – M. tuberculosis aldolase blockers, biochemical, fluorescence, strain H37Rv, confirmation; shares compounds with Mtb FBA inh; purified M. tuberculosis FBA, fluorescence read-out; inhibition, % at 1 µM; 5,600 tested, 78% active; AID 651616, 2012
GDH-TPI counter-2 – GDH-TPI coupling enzyme inhibitors, artefact control for M. tuberculosis FBA inhibitor project, biochemical, fluorescence, high throughput; shares compounds with Mtb FBA inh; GDH-TPI coupled enzyme counterscreen; inhibition, % at 1 µM; 5,600 tested, 81% active; in the data active = inhibition above about 10%
Large screens that a line does not name were inactive (follow-up assays come after a bar, where shown). Most compounds without a hit are left out; they make up all but 3.1% or so of the library. Rule as the data show it, unless noted: active = inhibition above about 27%; inactive = the rest.

COc1cccc(S(=O)(=O)N(C)C[C@H]2Oc3cc(C#CCN(C)C)ccc3S(=O)(=O)N([C@@H](C)CO)C[C@@H]2C)c1	none (no result: Mtb FBA inh, FadD28 binding, GDH-TPI counter-1, SARS 3CLpro inh)
CCOC(=O)c1[nH]c2ccc(F)cc2c1NC(=O)CCN1CCSCC1	none
CNc1oc(-c2ccc(OCc3ccccc3)cc2)nc1C#N	Mtb FBA inh 74 (no result: BioA inh) | Mtb FBA confirm 84 | GDH-TPI counter-2 70
O=C(COC(=O)/C=C/c1ccccc1)NCC1CCCO1 (configuration not stated)	none (no result: BioA inh)
O=C(O)c1cccc2sc3cc(Cl)ccc3c(=O)c12	Mtb FBA inh 63 (no result: SARS 3CLpro inh) | Mtb FBA confirm 157 | GDH-TPI counter-2 126
NNC(=O)CSc1cccc2cccnc12	none (no result: BioA inh)
COCCNc1oc(-c2ccc(F)cc2)nc1C#N	Mtb FBA inh 107 | Mtb FBA confirm inactive | GDH-TPI counter-2 inactive
CC(OC(=O)c1ccc(Cl)c(S(=O)(=O)N2CCc3ccccc32)c1)C(=O)Nc1ncc(Cl)cc1Cl (configuration not stated)	Mtb FBA inh 64 | Mtb FBA confirm 35 | GDH-TPI counter-2 24
CCC1Cc2c(nc(N)c3c(N)nc(N4CCCCC4)c(C#N)c23)O1 (configuration not stated)	Mtb FBA inh 42 (no result: BioA inh) | Mtb FBA confirm 121 | GDH-TPI counter-2 110
Cc1ccc(S(=O)(=O)N(C)C[C@@H]2OCCCC[C@H](C)Oc3ccc(NC(=O)Nc4cccc5ccccc45)cc3C(=O)N([C@@H](C)CO)C[C@H]2C)cc1	none (no result: Mtb FBA inh, FadD28 binding, GDH-TPI counter-1, SARS 3CLpro inh)
C[C@H]1CN([C@@H](C)CO)C(=O)c2cccc(NC(=O)C3CCCCC3)c2O[C@H]1CN(C)Cc1ccc(-c2ccccc2)cc1	none (no result: Mtb FBA inh, FadD28 binding, GDH-TPI counter-1, SARS 3CLpro inh)
CCN(CC)CC(=O)Nc1cc(N(C)C)nc2ccccc12	Mtb FBA inh 36.2, GDH-TPI counter-1 37.9 | Mtb FBA confirm 30.2 | GDH-TPI counter-2 26.3
COc1ccc(NC(=O)Nc2ccc3c(c2)[C@@H]2C[C@@H](CC(=O)N4CCN(C)CC4)O[C@H](CO)[C@@H]2O3)cc1	none (no result: Mtb FBA inh, FadD28 binding, GDH-TPI counter-1, SARS 3CLpro inh)
CCCc1cc(=O)oc2cc(OCC(=O)N3CCC(C(=O)O)(c4ccccc4)CC3)ccc12	Mtb FBA inh 76.2 | Mtb FBA confirm 101.4 | GDH-TPI counter-2 81.3
CNc1nc(-c2ccc3c(c2)CCN3C(=O)c2ccc(F)cc2)cs1	none
COc1ccc2nc3oc(C(=O)N4CCCCC4)cc3cc2c1	Mtb FBA inh 56.6 | Mtb FBA confirm 83.9 | GDH-TPI counter-2 63.3
C[C@H]1CN([C@@H](C)CO)C(=O)Cc2cc(NC(=O)Nc3ccccc3)ccc2O[C@@H]1CN(C)C(=O)Nc1cccc2ccccc12	none (no result: Mtb FBA inh, FadD28 binding, GDH-TPI counter-1, SARS 3CLpro inh)
Nc1nccnc1C(=O)OCC(=O)NCCc1ccc(Cl)cc1	Mtb FBA inh 102.5 (no result: FadD28 binding, SARS 3CLpro inh) | Mtb FBA confirm inactive | GDH-TPI counter-2 inactive
COc1ccc(-c2ccnc3cc(C(=O)O)nn23)cc1	Mtb FBA inh 36 (no result: BioA inh) | Mtb FBA confirm inactive | GDH-TPI counter-2 inactive
COc1ccc(-c2noc(C3CCCN(C(=O)c4cccc(C)c4)C3)n2)cc1 (configuration not stated)	Mtb FBA inh 77.9 | Mtb FBA confirm 115.1 | GDH-TPI counter-2 76.5
CC(=O)Nc1ccc2c(c1)C(=O)N(C)[C@@H]1CC[C@H](CC(=O)NCCCN3CCOCC3)O[C@@H]1CO2	none (no result: Mtb FBA inh, FadD28 binding, GDH-TPI counter-1, SARS 3CLpro inh)
Cc1cc(=O)n2c(nc3ccccc32)[nH]1	Mtb FBA inh 37 (no result: BioA inh) | Mtb FBA confirm 64 | GDH-TPI counter-2 42
OC1c2c(F)cccc2N=C2CCCCN21 (configuration not stated)	Mtb FBA inh 38 (no result: SARS 3CLpro inh) | Mtb FBA confirm 176 | GDH-TPI counter-2 162
COc1ccc2cc3cc(C(=O)N4CCCC(C)C4)oc3nc2c1 (configuration not stated)	none
